Measured values reported in PubChem BioAssay (NCI).
About 79,000 compounds went through this panel and 15% of them were active in at least one assay; those are over-represented in the sample as a whole. The source made the active and inactive calls. Rule as the data show it: active = growth inhibition above about 70%; inactive = the rest.

Columns and labels:
[1] = NCI Yeast Anticancer Drug Screen. Data for the rad52 strain (AID 147);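 also: 0% = growth of vehicle-treated control cultures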; details: S. cerevisiae rad52 mutant growth inhibition, hits give high values
Procedure, shortened: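 Screen used a yeast mutant impaired in DNA repair. After compound exposure, growth was measured. Values reflect inhibition compared with vehicle-treated cells.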

[2] = NCI Yeast Anticancer Drug Screen. Data for the wt1 strain (AID 149);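 also: 0% = growth of vehicle-treated wt1 cultures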; details: S. cerevisiae wt1 strain (SPY 50644) growth inhibition, hits give high values
Procedure, shortened: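 The wt1 strain was treated with compounds, and growth was compared with vehicle-treated cultures to give inhibition.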

[3] = NCI Yeast Anticancer Drug Screen. Data for the rad50EPP+ strain (AID 151);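 also: 0% = growth of vehicle-treated control cultures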; details: S. cerevisiae rad50 mutant strain, hits give high values
Procedure, shortened: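 Exposing the rad50EPP+ strain to each compound, growth was compared with vehicle-only cultures to give inhibition.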

[4] = NCI Yeast Anticancer Drug Screen. Data for the mgt1 strain (AID 153); details: S. cerevisiae mgt1 mutant growth inhibition, hits give high values
Procedure, shortened: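 Genetically defined yeast (mgt1) treated with compound; inhibition of growth expressed against vehicle-treated controls.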

[5] = NCI Yeast Anticancer Drug Screen. Data for the rad50 strain (AID 155);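 also: 0% = growth of vehicle-only cultures of the same strain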; details: S. cerevisiae rad50 strain growth inhibition, hits give high values
Procedure, shortened: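 Cells are treated with compound, grown, and their growth is then scored against vehicle-only cultures of the same repair-deficient yeast strain.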

[6] = NCI Yeast Anticancer Drug Screen. Data for the mec2-1 strain (AID 157); details: S. cerevisiae mec2-1 strain, hits give high values
Procedure, shortened: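 Readout is yeast growth inhibition, normalised to vehicle-treated controls, in the mec2-1 strain exposed to compound.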

[7] = NCI Yeast Anticancer Drug Screen. Data for the rad14 strain (AID 159);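 also: 0% = growth of vehicle-treated control cultures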; details: S. cerevisiae rad14 strain growth inhibition, hits give high values
Procedure, shortened: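 Readout: yeast growth inhibition, referenced to vehicle-only cultures. Strain bears a defined alteration in DNA damage repair.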

[8] = NCI Yeast Anticancer Drug Screen. Data for the sgs1 mgt1 strain (AID 161);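 also: 0% = growth of cultures given vehicle only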; details: S. cerevisiae sgs1 mgt1 strain, hits give high values
Procedure, shortened: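 Compounds are added to genetically altered yeast, and growth is compared with cultures given vehicle alone to give percent inhibition.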

[9] = NCI Yeast Anticancer Drug Screen. Data for the CLN2oe strain (AID 163);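 also: 0% = growth of vehicle-only control cultures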; details: S. cerevisiae CLN2oe strain, hits give high values
Procedure, shortened: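 Values reflect how much compound exposure reduced yeast growth, referenced to vehicle-exposed cells. Assay organism is a strain with a defined genetic change affecting cell-cycle control.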

[10] = NCI Yeast Anticancer Drug Screen. Data for the cln2 rad14 strain (AID 165);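 also: 0% = growth equal to vehicle treated cultures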; details: S. cerevisiae cln2 rad14 strain, hits give high values
Procedure, shortened: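 Relative to vehicle controls, growth inhibition of compound-treated cln2 rad14 yeast was recorded.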

[11] = NCI Yeast Anticancer Drug Screen. Data for the bub3 strain (AID 167); details: S. cerevisiae bub3 mutant strain, hits give high values
Procedure, shortened: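 Part of a panel of yeast mutants defective in DNA damage repair or cell cycle regulation. Each strain is grown with compound, and inhibition is calculated relative to solvent-treated cultures.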

[12] = NCI Yeast Anticancer Drug Screen. Data for the mlh1 strain (AID 171);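 also: 0% = growth of vehicle-treated control cultures of the same strain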; details: S. cerevisiae mlh1 strain growth inhibition, hits give high values
Procedure, shortened: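 Steps: expose the defined-mutant yeast strain to compound; expose a parallel culture to vehicle; measure growth; express compound effect as inhibition relative to the vehicle culture.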

[13] = NCI Yeast Anticancer Drug Screen. Data for the sgs1 strain (AID 173);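 also: 0% = growth of vehicle-only control cultures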; details: S. cerevisiae sgs1 mutant, hits give high values
Procedure, shortened: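 Treat defined-mutant yeast with compound; measure growth; calculate inhibition relative to vehicle-treated cells.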

[14] = NCI Yeast Anticancer Drug Screen. Data for the mlh1 rad18 strain (AID 175); details: S. cerevisiae mlh1 rad18 strain growth inhibition, hits give high values
Procedure, shortened: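 Test agents were incubated with a yeast strain of defined genotype (DNA damage repair defect). Inhibition of growth was derived by comparison with vehicle-exposed cultures.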

[15] = NCI Yeast Anticancer Drug Screen. Data for the rad18 strain (AID 177); details: S. cerevisiae rad18 mutant growth inhibition, hits give high values
Procedure, shortened: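 A genetically defined yeast mutant impaired in DNA damage repair was treated with test compounds, then its growth was measured against cultures receiving vehicle alone.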

[16] = at 5.0 µM (retest, dose inferred, filed as 0.5)
[17] = at 50.0 µM (retest, dose inferred, filed as 5.0)

Measured: growth inhibition

OC1(c2ccccc2)C2CC=CC2C1(c1ccccc1)c1ccccc1 (stereo not drawn)
active: [8]; [17] 70% | [13]; at 100.0 µM 77% | [14]; [17] 76%
inactive: [1]; at 1.2 µM 0% | [1]; at 3.7 µM -1% | [1]; at 11.0 µM 4% | [1]; at 33.0 µM 34% | [1]; at 100.0 µM 63% | [2]; at 1.2 µM -4% | [2]; at 3.7 µM -7% | [2]; at 11.0 µM -8% | [2]; at 33.0 µM -7% | [2]; at 100.0 µM 21% | [3]; at 1.2 µM -7% | [3]; at 3.7 µM -1% | [3]; at 11.0 µM 2% | [3]; at 33.0 µM -5% | [3]; at 100.0 µM -5% | [4]; at 1.2 µM -4% | [4]; at 3.7 µM -2% | [4]; at 11.0 µM -5% | [4]; at 33.0 µM -4% | [4]; at 100.0 µM 16% | [5]; at 1.2 µM -2% | [5]; at 3.7 µM 6% | [5]; [16] 12% | [5]; at 11.0 µM 12% | [5]; at 33.0 µM 43% | [5]; [17] 53% | [5]; at 50.0 µM 12.1% | [5]; at 100.0 µM 62% | [6]; at 1.2 µM -3% | [6]; at 3.7 µM -2% | [6]; [16] -6% | [6]; at 11.0 µM -6% | [6]; at 33.0 µM 18% | [6]; [17] -10% | [6]; at 50.0 µM -14.2% | [6]; at 100.0 µM 49% | [7]; at 1.2 µM -3% | [7]; at 3.7 µM 4% | [7]; at 11.0 µM 6% | [7]; at 33.0 µM 0% | [7]; at 100.0 µM 19% | [8]; [16] 16% | [8]; at 50.0 µM 11.1% | [9]; at 1.2 µM 2% | [9]; at 3.7 µM 8% | [9]; at 11.0 µM 2% | [9]; at 33.0 µM -7% | [9]; at 100.0 µM 10% | [10]; [16] 15% | [10]; [17] 19% | [10]; at 50.0 µM -3.15% | [11]; at 1.2 µM 0% | [11]; at 3.7 µM 2% | [11]; [16] -3% | [11]; at 11.0 µM -9% | [11]; at 33.0 µM 2% | [11]; [17] 52% | [11]; at 50.0 µM 10.9% | [11]; at 100.0 µM 27% | [12]; at 1.2 µM -3% | [12]; at 3.7 µM 1% | [12]; at 11.0 µM 7% | [12]; at 33.0 µM 13% | [12]; at 100.0 µM 45% | [13]; at 1.2 µM -15% | [13]; at 3.7 µM -2% | [13]; at 11.0 µM -2% | [13]; at 33.0 µM 54% | [14]; [16] 19% | [14]; at 50.0 µM 0.45% | [15]; at 1.2 µM -8% | [15]; at 3.7 µM -4% | [15]; at 11.0 µM -4% | [15]; at 33.0 µM 1% | [15]; at 100.0 µM 41%

O=C1C=C(Br)C(=O)c2ccccc21
active: [1]; at 11.0 µM 94% | [1]; at 33.0 µM 99% | [1]; at 100.0 µM 99% | [2]; at 11.0 µM 73% | [2]; at 33.0 µM 99% | [2]; at 100.0 µM 99% | [3]; at 11.0 µM 95% | [3]; at 33.0 µM 99% | [3]; at 100.0 µM 98% | [4]; at 11.0 µM 96% | [4]; at 33.0 µM 99% | [4]; at 100.0 µM 99% | [5]; at 11.0 µM 98% | [5]; at 33.0 µM 99% | [5]; [17] 99% | [5]; at 50.0 µM 99.2% | [5]; at 100.0 µM 99% | [6]; at 11.0 µM 97% | [6]; at 33.0 µM 99% | [6]; [17] 99% | [6]; at 50.0 µM 99.2% | [6]; at 100.0 µM 99% | [7]; at 11.0 µM 98% | [7]; at 33.0 µM 99% | [7]; at 100.0 µM 99% | [8]; [17] 99% | [8]; at 50.0 µM 99.2% | [9]; at 33.0 µM 99% | [9]; at 100.0 µM 99% | [10]; [17] 99% | [10]; at 50.0 µM 99.1% | [11]; [16] 86% | [11]; at 11.0 µM 99% | [11]; at 33.0 µM 99% | [11]; [17] 99% | [11]; at 50.0 µM 99% | [11]; at 100.0 µM 99%
inactive: [1]; at 1.2 µM 6% | [1]; at 3.7 µM 19% | [2]; at 1.2 µM 10% | [2]; at 3.7 µM 23% | [3]; at 1.2 µM 19% | [3]; at 3.7 µM 39% | [4]; at 1.2 µM 11% | [4]; at 3.7 µM 18% | [5]; at 1.2 µM 9% | [5]; at 3.7 µM 46% | [5]; [16] 27% | [6]; at 1.2 µM 17% | [6]; at 3.7 µM 37% | [6]; [16] 39% | [7]; at 1.2 µM 10% | [7]; at 3.7 µM 24% | [8]; [16] 57% | [9]; at 1.2 µM 5% | [9]; at 3.7 µM 9% | [9]; at 11.0 µM 47% | [10]; [16] 5% | [11]; at 1.2 µM 22% | [11]; at 3.7 µM 44%
